Here are results for 68 compounds from PubChem BioAssay AID686979 (National Center for Advancing Translational Sciences (NCATS), 2013).

Out of some 420,000 compounds screened, about 50,000 (12%) were called active. Roughly 26% stayed inconclusive and do not appear here. Calls follow the shape of the dose curve; as a rule, active = well fitted inhibition curve with a large enough effect; inconclusive = small, poorly fitted or top-dose-only effect; inactive = flat fitted curve, though single readings scatter. Shown is part of a subset that was picked to be rich in actives. Where a call stands in place of a potency, no number is given.
Potency is read from the fitted curve at half-maximal effect.

A short description of the assay: qHTS for Inhibitors of human tyrosyl-DNA phosphodiesterase 1 (TDP1): qHTS in cells in presence of CPT. Also: nearly all actives have a fitted effect of over 55% in size. Conditions: chicken DT40 Tdp1-/-;hTDP1 cells + 20 nM CPT, ATP luminescence, 48 h; series mostly up to 46.2 µM. The method, boiled down:
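Cell growth measured by CellTiter-Glo luminescence after a minimum 48 h, 37 C compound exposure with 20 nM CPT in Tdp1-knockout DT40 cells stably expressing hTDP1, seeded 400/well; qHTS titration format.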
On the technique in general: qHTS replaces the single test concentration by a dilution series.
Take `CCn1c(SCc2cc(=O)n3ccsc3n2)nc2ccccc21`: the Potency entry is “inactive”.
In the case of `COC(=O)c1ccc(S(=O)(=O)N2CCC(c3nc4ccccc4o3)CC2)cc1` it was “inactive”; in that of `Cn1nccc1C(=O)NC1CCCc2c1cnn2-c1ccccc1F` (stereo not drawn), 4.61 µM (active); in that of `N#Cc1ccc[n+](CC(=O)c2ccc(O)c(O)c2)c1`, “inactive”.
`CN(CC(=O)NCCc1ccccn1)S(=O)(=O)c1ccc(Cl)cc1`: the Potency entry is “inactive”.
In the case of `COc1cccc(-c2ccc3c(c2)S(=O)(=O)c2cccc(C(=O)O)c2C3=O)c1OC` it was “inactive”; in that of `CSc1nccc(NC(=O)c2ccc(C(C)(C)C)cc2)n1`, 9.2 µM (active); in that of `CCOc1cccc2c1OC1(CCCCC1)N1N=C(c3cccnc3)CC21` (stereo not drawn), “inactive”.
Under `Cc1ccc(C)c(S(=O)(=O)n2cnc3ccccc32)c1` stands “inactive”; under `C[C@@H]1NS(=O)(=O)c2cc(Cl)ccc2O[C@@H]1c1ccccc1`, “inactive”; under `Cc1ccc(CNC(=O)CCC(=O)N2CC(C)Sc3ccccc32)cc1` (stereo not drawn), “inactive”.
Take `Cc1cc(N)n(-c2ccc(S(=O)(=O)N3CCCC3)cc2[N+](=O)[O-])n1`: the Potency result was “inactive”.
Under `CC(=O)N1CCC(N(C(=O)Nc2ccc(Cl)cc2)C(C)C)CC1` stands “inactive”; under `Cc1csc(NC(=O)c2ccc(-c3ccc(Cl)cc3Cl)o2)n1`, 9.2 µM (active); under `O=C1CCNCCN1[C@H](CO)Cc1ccccc1`, “inactive”.
In the case of `Cc1ccc(CNS(=O)(=O)c2ccc(-c3cc(C(F)(F)F)on3)s2)cc1` it was “inactive”; in that of `COc1ccc(-c2nc3cc([N+](=O)[O-])ccc3o2)cc1OC`, “inactive”; in that of `C[C@@H]1CN([C@H](C)CO)S(=O)(=O)c2ccc(C#C[C@@H](C)O)cc2O[C@@H]1CN(C)Cc1ccc(-c2ccccc2)cc1`, 11.6 µM (active).
Regarding `Cc1ccc(S(=O)(=O)CCC(=O)OCc2ccccc2)cc1`, the Potency result is “inactive”.
In the case of `C[C@H](NC(=O)C1CC(=O)N(c2ccc3c(c2)OCO3)C1)C(=O)NCc1ccco1` (stereo partly drawn), the Potency result was “inactive”.
`FC(F)(F)c1ccc2nnc(-c3c(Cl)cccc3Cl)n2c1`: the Potency entry was “inactive”.
Under `CC1(C(=O)NS(=O)(=O)c2ccccc2)CCN1C(=O)Cc1ccc(-c2ccccc2)cc1` (stereo not drawn) stands “inactive”.
For `COc1ccc(CNC(=O)CN2C(=O)NC3(CCCc4sccc43)C2=O)cc1` (stereo not drawn), the Potency result is “inactive”.
In the case of `CN(CCc1ccccn1)C(=O)c1ccc(OC2CCN(Cc3ccccn3)CC2)cc1` it was “inactive”; in that of `COc1cc(NC(=O)CSc2nnc3ccc(-c4ccncc4)nn23)cc(OC)c1`, “inactive”; in that of `Cc1ccc(C(=O)Nc2ccc(C(=O)O)cc2)cc1S(=O)(=O)Nc1ccccc1`, “inactive”.
In the case of `CCOc1ccc(/C=N/Nc2nncc(-c3ccccc3)n2)cc1OC` it was 16.4 µM (active).
In the case of `Cn1c(Nc2cccc(Cl)c2)nc2ccccc21` it was “inactive”; in that of `Cc1nn(Cc2ccccc2)c(C)c1NS(=O)(=O)c1ccccc1`, “inactive”.
Regarding `Cc1cccc(N2CCN(C(=O)/C=C/c3ccco3)CC2)c1C`, the Potency was 16.4 µM (active).
In the case of `O=C(CN1CCN(c2ncc(C(F)(F)F)cc2Cl)CC1)Nc1ccc2c(c1)OCO2` it was “inactive”; in that of `CCOc1ccc(S(=O)(=O)NCCC(=O)NNC(=O)c2ccc(F)cc2)cc1`, “inactive”.
As for `Cc1ccc(Nc2nc(CSc3nnnn3-c3ccccc3)cc(=O)[nH]2)cc1`, the Potency was 23.1 µM (active).
Consider `Cc1ccc2oc(C(=O)N3CCN(C)C[C@@H]3C(C)C)c(C)c2c1`, for which the Potency entry was “inactive”.
Under `CCc1nnc(SCc2cccc(F)c2)nc1CC` stands “inactive”; under `Cc1cc(C(=O)OCC(=O)NCc2ccco2)c(C)n1-c1ccccc1`, 2.31 µM (active); under `Cc1ccc(S(=O)(=O)NCCSc2ccccc2)cc1[N+](=O)[O-]`, “inactive”.
In the case of `Oc1ccc(CN2CCN(c3ncccn3)CC2)cc1`, the Potency entry was “inactive”.
As to `COC(=O)c1ccc(OC)c(Cn2c(=O)n(Cc3ccccc3)c(=O)c3c2c2cc(OC)ccc2n3C)c1`, the Potency entry was “inactive”.
Regarding `COc1cccc(NC(=O)CN(C)C(=O)CSCc2nc3scc(-c4cccs4)c3c(=O)[nH]2)c1`, the Potency entry was “inactive”.
In the case of `CN(CC(=O)NC(=O)Nc1ccccc1F)Cc1ccccc1` it was “inactive”; in that of `CCOc1ccc(C(=O)Nc2ccc3nc4c(c(Nc5ccccc5OC)c3c2)CCCC4)cc1`, 4.11 µM (active).
Take `COc1ccc(-c2c(C)c3ccc(O)c(CN4CCN(C)CC4)c3oc2=O)cc1OC`: the Potency result is “inactive”.
Under `COC(=O)c1ccc(CSc2nncn2C)cc1` stands “inactive”; under `CN(C)c1ccc(C(CNC(=O)c2ccc(F)cc2)c2c[nH]c3ccccc23)cc1` (stereo not drawn), 18.4 µM (active); under `C#CCCCc1nc2ccccc2c(=O)n1N`, “inactive”.
In the case of `COc1ccc2sc(-c3ccc(N(C)C)cc3)c(-c3ccc4cc[nH]c4c3)c2c1` it was “inactive”; in that of `Cc1nc2ccccc2c(=O)n1NC(=O)c1ccccc1`, “inactive”; in that of `CC1COc2ccccc2N1C(=O)c1cccnc1Cl` (stereo not drawn), “inactive”.
In the case of `CCOc1ccc(NC(=O)C/C(C)=N/NC(=O)Cc2cccs2)cc1`, the Potency entry is “inactive”.
Under `COc1ccc(NC(=O)c2sc(N)nc2-c2ccccc2)cc1` stands “inactive”.
For `COc1ccc(S(=O)(=O)N2CCN(c3cnccn3)CC2)cc1`, the Potency result was “inactive”.
For the compound `N/C(=N\OC(=O)c1ccc2c(c1)OCO2)c1ccc(Br)cc1`, the Potency entry was “inactive”.
`O=C(Nc1ccc(C(=O)OCc2cc(=O)n3nc(C4CC4)sc3n2)cc1)c1ccc(F)cc1`: the Potency result is “inactive”.
On to `Cc1ccc(-c2noc(-c3nnn(-c4cccc(C(F)(F)F)c4)c3N)n2)cc1`, for which the Potency result is “inactive”.
For `CC1Cc2ccccc2N1S(=O)(=O)c1c(N)n(C)c(=O)n(C)c1=O` (stereo not drawn), the Potency result was “inactive”.
Under `COc1ccc(C2C(=O)N(C3CCCCCC3)CC(=O)N2CCc2ccc(Cl)cc2)cc1OC` (stereo not drawn) stands 23.1 µM (active); under `Cc1ccccc1CNC(=O)CCC(=O)N1Cc2ccccc2Oc2ncccc21`, “inactive”.
In the case of `COc1ccc(-c2onc(C)c2C)cc1S(=O)(=O)NCC1CCN(Cc2cccc(F)c2)CC1` it was 20.6 µM (active); in that of `CCOC(=O)c1csc(NC(=O)c2ccc(S(=O)(=O)N3CCCC3)cc2)n1`, “inactive”.
In the case of `COC(=O)c1ccc([C@@H](O)[C@H](C)C(=O)CC(=O)OC(C)(C)C)cc1` it was “inactive”; in that of `COc1ccc(-n2nc(C(=O)NCCc3ccc(Cl)cc3)c3c4ccccc4n(C)c3c2=O)cc1Cl`, 3.66 µM (active).
With `Cc1cccc(NC(=O)C2CCN(S(=O)(=O)c3cccc4cccnc34)CC2)c1`, the Potency entry is “inactive”.
Under `COc1ccc(S(=O)(=O)N2CCN(C)CC2)c(C)c1` stands “inactive”; under `C/C(=N\Nc1ccc(Cl)nn1)c1ccccc1O`, 0.58 µM (active); under `CC(C)C(=O)Nc1oc(-c2ccccc2)cc1C#N`, “inactive”.
Under `O=C1OCCOC2CCCc3oc(-c4ccccc4)c1c32` (stereo not drawn) stands “inactive”; under `O=C(Nc1ccc(-n2cccn2)cc1)C1CCN(Cc2ccsc2)CC1`, “inactive”.
